Test results reported in PubChem BioAssay (NCI).
Compounds without any hit were thinned out: in the full panel of roughly 79,000, 15% have a hit. A number with no mark means an inactive call. The source made the active and inactive calls. No stated cut-off is given here; in the data, active means growth inhibition above about 70%; inactive means the rest.

What was measured:
[1] = NCI Yeast Anticancer Drug Screen. Data for the rad50 strain (AID 155);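 further: 0% = growth of vehicle-only cultures of the same strain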; conditions: S. cerevisiae rad50 strain growth inhibition, active compounds read high
How it was run: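 Growth of the mutant yeast was measured after compound exposure and referenced to vehicle-treated cultures.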

[2] = NCI Yeast Anticancer Drug Screen. Data for the mec2-1 strain (AID 157); conditions: S. cerevisiae mec2-1 strain, active compounds read high
How it was run: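 Cells of the genetically defined mec2-1 yeast strain are incubated with test compound. Inhibition of growth is calculated against vehicle-treated controls.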

[3] = NCI Yeast Anticancer Drug Screen. Data for the sgs1 mgt1 strain (AID 161);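 further: 0% = growth of cultures given vehicle only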; conditions: S. cerevisiae sgs1 mgt1 strain, active compounds read high
How it was run: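 Inhibition of yeast growth, normalised to vehicle-treated controls, is reported for a strain bearing genetic alterations in DNA damage repair.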

[4] = NCI Yeast Anticancer Drug Screen. Data for the cln2 rad14 strain (AID 165);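 further: 0% = growth equal to vehicle treated cultures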; conditions: S. cerevisiae cln2 rad14 strain, active compounds read high
How it was run: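 The screen exposed genetically defined yeast (cln2 rad14) to test compounds and scored growth inhibition relative to vehicle-treated controls.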

[5] = NCI Yeast Anticancer Drug Screen. Data for the bub3 strain (AID 167); conditions: S. cerevisiae bub3 mutant strain, active compounds read high
How it was run: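 Whole-cell yeast assay. The mutant strain was incubated with compounds, and growth inhibition was determined by comparison with vehicle-treated cells.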

[6] = NCI Yeast Anticancer Drug Screen. Data for the mlh1 rad18 strain (AID 175); conditions: S. cerevisiae mlh1 rad18 strain growth inhibition, active compounds read high
How it was run: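 Compound-treated yeast growth, normalised to vehicle controls. Strain bears defined DNA repair mutations.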

[7] = at 5.0 µM (retest, dose inferred, filed as 0.5)
[8] = at 50.0 µM (retest, dose inferred, filed as 5.0)

SMILES | growth inhibition [1, 7] | growth inhibition [1, 8] | growth inhibition ([1]; at 50.0 µM) | growth inhibition [2, 7] | growth inhibition [2, 8] | growth inhibition ([2]; at 50.0 µM) | growth inhibition [3, 7] | growth inhibition [3, 8] | growth inhibition ([3]; at 50.0 µM) | growth inhibition [4, 7] | growth inhibition [4, 8] | growth inhibition ([4]; at 50.0 µM) | growth inhibition [5, 7] | growth inhibition [5, 8] | growth inhibition ([5]; at 50.0 µM) | growth inhibition [6, 7] | growth inhibition [6, 8] | growth inhibition ([6]; at 50.0 µM)
Cc1c2ccccc2c(CCl)c2ccc3ccccc3c12 | 99% (active) | 98% (active) | 97.7% (active) | 100% (active) | 99% (active) | 97.2% (active) | 100% (active) | 99% (active) | 98.3% (active) | 99% (active) | 99% (active) | 97.5% (active) | 99% (active) | 99% (active) | 98.8% (active) | 100% (active) | 99% (active) | 96.8% (active)
CCc1cccc(CC)c1NC1=C(Cl)C(=O)c2ccccc2C1=O | 99% (active) | 99% (active) | -21.1% | 100% (active) | 99% (active) | 5% | 99% (active) | 99% (active) | 14.5% | 95% (active) | 98% (active) | -26.9% | 99% (active) | 98% (active) | 5.15% | 99% (active) | 98% (active) | 19.1%
CC(C)c1cc(C(C)C)c(Cl)c(Cl)c1O (tested in a mixture with another compound) | 1% | 44% | 99.3% (active) | 3% | 100% (active) | 99.5% (active) | 6% | 98% (active) | 99.5% (active) | 5% | 73% (active) | 98.9% (active) | 0% | 77% (active) | 87.5% (active) | -1% | 14% | 84.5% (active)
OC(C/C(=N\N=C(/CC(O)(C(F)(F)F)C(F)(F)F)c1ccccc1)c1ccccc1)(C(F)(F)F)C(F)(F)F | -2% | 2% | 62.6% | -6% | -11% | 51% | -7% | -17% | 50.9% | 6% | 12% | 62.1% | 1% | -5% | 69% | -8% | 3% | 71.1% (active)
CN1CCCN(C)C1c1cc([N+](=O)[O-])ccc1O | 25% | 95% (active) | 49.5% | 3% | 92% (active) | 98.2% (active) | 7% | 96% (active) | 97.7% (active) | 11% | 93% (active) | 87.3% (active) | -6% | 95% (active) | 96.8% (active) | 7% | 99% (active) | 98.9% (active)
CC(=O)Oc1c(O)c2ccccc2c2ccccc12 | 6% | 93% (active) | 99.5% (active) | -5% | 97% (active) | 99.2% (active) | 2% | 83% (active) | 99.3% (active) | -11% | 95% (active) | 97.5% (active) | 5% | 96% (active) | 99.5% (active) | -4% | 92% (active) | 98.9% (active)
Cc1ccc2c(c1)C1(SC(CC(=O)O)C(=O)N1c1ccc(Cl)cc1)C(=O)N2 (stereo not given) | 4% | 5% | 2.3% | 0% | -1% | 12.3% | 1% | -6% | -6.85% | -1% | -4% | -4.2% | 1% | 0% | -2.8% | 0% | -49% | 10.5%
CC(CN(C)C)C(/C=C/c1ccc(F)cc1)=N\Nc1ccccc1 (stereo not given) | -8% | 51% | 30.1% | -11% | 1% | 12.6% | -15% | 13% | 42.6% | 5% | 46% | 3.65% | -1% | 39% | 15.9% | 0% | 29% | 75.7% (active)
NCc1ccc(O)c(O)c1O | -2% | 78% (active) | 14.9% | 8% | 80% (active) | 14.4% | 8% | 61% | 38.2% | -16% | 52% | -2.75% | -2% | 82% (active) | 81.4% (active) | -22% | 83% (active) | 16.3%
Cc1cc2nc(-c3ccccc3[N+](=O)[O-])[nH]c2cc1C | -3% | 20% | 21.6% | -7% | 7% | -0.15% | -6% | 61% | 41.1% | -3% | -1% | -73.7% | 6% | 55% | 16.3% | 2% | 56% | 3.2%
